The values below come from the supplement of paper PMC6555819.

The first experiment has as its system PPARg DBDmut IVT, anti-PPARg (DBD mutation: PPARg1 K132A/R137A, NR concentration 270 nM). Description: PBM binding z-score (relative to random genomic background probes); higher = stronger binding; sequences stand for … in GC…GCGATTGACAGCGTAGAATGAAGG
A digest of the protocol:
(§1)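 Binding z-scores were set against random background probes. The data came from custom Agilent 4×180K protein-binding microarrays carrying double-stranded probes with 34-nt variable regions, incubated 1 h with ligand-free nuclear receptor dimers. Partner-specific antibodies detected binding, and scanned fluorescence was regression-normalized.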
As to CCTACTGGGCCAACGTCATTGATCAGTCAAAGCA, the PBM binding z-score was -0.52.
In the case of CCGACTCGGGCAGAAAGGTTACCATACCATCCGG, the PBM binding z-score is -1.19.
CCTTCTGGGCCACGAAAGGTCATTGATTCAGTGA had a PBM binding z-score of 2.08.
Consider ACTAGCAGGCCGAGGGTCACTCAAGATTAGTCCG, for which the PBM binding z-score is -0.885.
As for CCTATTAGTTGACCATAAGGGCAACCGAAGCTCG, the PBM binding z-score is 0.387.
With ACTATTAGTTGACTTACGGCAACCGATACGACGC, the PBM binding z-score worked out at 1.35.
Sequence CCGGCTAGGTCAATGGTCAGCTAAAGCAGCTCGC had a PBM binding z-score of -0.801.
Consider TCTAGCAGGCCAGAGGGTCGCTCAAGAGGTACGG, for which the PBM binding z-score was -1.41.
As for ACTTCCGGGTCAACGAGGTTATAGCACGCGTATA, the PBM binding z-score worked out at 0.785.
As to CCGACTGAGGCATAAGGTTACCATAAGCCAGCCC, the PBM binding z-score is -0.854.
GGAACGAGGGCAAGTTGACAGCAGAGTTTGATGG gave a PBM binding z-score of -0.654.
CCAGACTGGTGAGAAGGTAACTCAGCCTCGATTA yielded a PBM binding z-score of -0.669.
Turning to CGTCCAAGGTCAGAGAGGTCAGTGGATGCCGAGT, the PBM binding z-score was 0.0263.
In turn, TCGGACAGGTGAAGGTAACTCAGGTACGCAGTCG had a PBM binding z-score of -0.574.
GCTATTAGTTGAAAGGGCAACCGAATGATTCTCG returned a PBM binding z-score of 0.432.
In turn, ACAGACAGGTGATGAAGGTGACTCAGGCTATCAT displayed a PBM binding z-score of 0.382.
The sequence ACTATTAGTTGAGACGATGGCAACCGATAGGTTG registered a PBM binding z-score of 1.06.
As for ACACCAAGGTGATCGTGAGGTCGTTGATACTAAC, the PBM binding z-score amounted to 0.153.
TGAATGAGGTTATAAAATCAGGGAACGTTGCAAA: the PBM binding z-score amounted to 0.504.
Consider TATACAGGGTCAAAAGCCAGAGTACGAATGTCGA, for which the PBM binding z-score was 1.55.
For ACTTACGGGTCACCGAGGTTATAGCACGCGTATA, the PBM binding z-score turned out to be 1.98.
The same measure, in the same setting: as for TCTGGTAGGTCAGTTGGTCAGCTAACGAGCTGCC, the figure is -0.0633; as for AATACAGCGTCATCGTAGGCCAGAGTACGCACAG, -0.309; as for CGTCAAAGTTCAACTCAGGTAACGTAAAGCACGC, 0.924.
For the sequence ATATGTAGGTTAAGGGTGATTCAGGTTGGTTCGC, the PBM binding z-score turned out to be 1.38.
As to CCAGACAGGTGAAAGATAACTCAGTCTGGTACGC, the PBM binding z-score was -0.498.
Consider TCTAGTTGATCAAAGGTCACACACTCGAAATGCG, for which the PBM binding z-score was 1.36.
Consider TCTCGGAGGACAGGAAGGTCAGAGCTTTCCAGAG, for which the PBM binding z-score was -1.7.
The same measure, in the same setting: next, CTCTAAAGGTCGGTTGAGGTGAGTATACGGATAA: 0.0389; CGTCCAAGGTCAGAGAGGTTAGTGAATGCCGAGT: -0.422.
On the same count and under the same terms, next, CCGACTGCGGCAAGGTTACCATAACGCACAGCCA: -0.256; CCTAGCAGGACAATCTGGGTCACTCAAGGCTTGA: -0.424; AGGCAAAGTTCACTAGGTAACGTAAGATTCAGCT: 1.49.
Still for that read-out and setting: as for CTCGAAAGGACGGTTGAGGTGAGTATACGGATAA, the figure is 0.0698; as for CGAACGAGGGCATGAGTCGATAGCAAATGCCGAT, -0.876.
In the case of CCTACTTGGCCAAAAAGGTCATTGATGCCGATAA, the PBM binding z-score amounted to 0.465.
The same measure, in the same setting: as for CCTACTGGGCCATCAGGTCATTAATATCAACGTT, the figure is 0.269; as for TCTAGTTGGTCAGGGAGGTCACACACGACGGGTA, 0.586.
Consider GCTAGCAGGCCAATTGGGTCACTCAATGACGGGC, for which the PBM binding z-score was -0.884.

In another experiment the test system is PPARg homodimer (NR concentration 180 nM). The experiment is described as above. A digest of the protocol:
as §1
Sequence CCTACTGGGCCAACGTCATTGATCAGTCAAAGCA had a PBM binding z-score of 0.534.
The same measure, in the same setting: next, CCGACTCGGGCAGAAAGGTTACCATACCATCCGG: 0.529.
In the case of CCTTCTGGGCCACGAAAGGTCATTGATTCAGTGA, the PBM binding z-score is 5.35.
Consider ACTAGCAGGCCGAGGGTCACTCAAGATTAGTCCG, for which the PBM binding z-score worked out at 0.902.
The sequence CCTATTAGTTGACCATAAGGGCAACCGAAGCTCG returned a PBM binding z-score of 1.7.
Still for that read-out and setting: as for ACTATTAGTTGACTTACGGCAACCGATACGACGC, the figure is 0.496; as for CCGGCTAGGTCAATGGTCAGCTAAAGCAGCTCGC, 0.684; as for TCTAGCAGGCCAGAGGGTCGCTCAAGAGGTACGG, -0.918.
As for ACTTCCGGGTCAACGAGGTTATAGCACGCGTATA, the PBM binding z-score is 3.05.
Sequence CCGACTGAGGCATAAGGTTACCATAAGCCAGCCC registered a PBM binding z-score of 0.366.
For GGAACGAGGGCAAGTTGACAGCAGAGTTTGATGG, the PBM binding z-score amounted to 0.481.
In the case of CCAGACTGGTGAGAAGGTAACTCAGCCTCGATTA, the PBM binding z-score was 0.4.
Regarding CGTCCAAGGTCAGAGAGGTCAGTGGATGCCGAGT, the PBM binding z-score came to 3.71.
For the sequence TCGGACAGGTGAAGGTAACTCAGGTACGCAGTCG, the PBM binding z-score was 0.536.
On the same count and under the same terms, as for GCTATTAGTTGAAAGGGCAACCGAATGATTCTCG, the figure is 1.15; as for ACAGACAGGTGATGAAGGTGACTCAGGCTATCAT, 0.791.
ACTATTAGTTGAGACGATGGCAACCGATAGGTTG came in with a PBM binding z-score of 0.664.
Sequence ACACCAAGGTGATCGTGAGGTCGTTGATACTAAC returned a PBM binding z-score of 0.72.
Take TGAATGAGGTTATAAAATCAGGGAACGTTGCAAA: the PBM binding z-score is 0.289.
Regarding TATACAGGGTCAAAAGCCAGAGTACGAATGTCGA, the PBM binding z-score came out at 1.9.
In turn, ACTTACGGGTCACCGAGGTTATAGCACGCGTATA yielded a PBM binding z-score of 3.07.
In turn, TCTGGTAGGTCAGTTGGTCAGCTAACGAGCTGCC displayed a PBM binding z-score of 1.33.
The sequence AATACAGCGTCATCGTAGGCCAGAGTACGCACAG displayed a PBM binding z-score of -0.333.
Take CGTCAAAGTTCAACTCAGGTAACGTAAAGCACGC: the PBM binding z-score was found to be 4.03.
The same measure, in the same setting: as for ATATGTAGGTTAAGGGTGATTCAGGTTGGTTCGC, the figure is 3.75.
The sequence CCAGACAGGTGAAAGATAACTCAGTCTGGTACGC showed a PBM binding z-score of 0.844.
Regarding TCTAGTTGATCAAAGGTCACACACTCGAAATGCG, the PBM binding z-score was 4.93.
Take TCTCGGAGGACAGGAAGGTCAGAGCTTTCCAGAG: the PBM binding z-score worked out at 0.357.
In turn, CTCTAAAGGTCGGTTGAGGTGAGTATACGGATAA returned a PBM binding z-score of 1.04.
The sequence CGTCCAAGGTCAGAGAGGTTAGTGAATGCCGAGT had a PBM binding z-score of 2.06.
Sequence CCGACTGCGGCAAGGTTACCATAACGCACAGCCA returned a PBM binding z-score of 0.4.
Sequence CCTAGCAGGACAATCTGGGTCACTCAAGGCTTGA showed a PBM binding z-score of 0.6.
Regarding AGGCAAAGTTCACTAGGTAACGTAAGATTCAGCT, the PBM binding z-score was determined as 3.61.
In turn, CTCGAAAGGACGGTTGAGGTGAGTATACGGATAA registered a PBM binding z-score of -0.218.
CGAACGAGGGCATGAGTCGATAGCAAATGCCGAT showed a PBM binding z-score of 0.211.
Regarding CCTACTTGGCCAAAAAGGTCATTGATGCCGATAA, the PBM binding z-score amounted to 4.5.
CCTACTGGGCCATCAGGTCATTAATATCAACGTT yielded a PBM binding z-score of 2.46.
Regarding TCTAGTTGGTCAGGGAGGTCACACACGACGGGTA, the PBM binding z-score is 2.66.
Sequence GCTAGCAGGCCAATTGGGTCACTCAATGACGGGC had a PBM binding z-score of -0.0833.
